# The campaign covered roughly 56,000 […]. About 2,300 (4.1%) were called active. No stated cut-off is given here; in the data, active = GI50 up to about 1.1 µM and inactive = higher. The list is a sample of the results. Measured potencies and affinities stand elsewhere.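 Five concentrations, 48 hours, 96-well plates. GI50 = concentration required for 50% inhibition of growth.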
# Test system: TK-10
# Assay: NCI tumour cell line growth inhibition, 48 h
row,Substance,GI50
1,"[Bis(aminomethyl)ethylmethylsilane]tetrachloroplatinum(IV), CHEMBL2146192",13.1 µM
2,"[Bis(aminomethyl)tetramethylenesilane]dichloropaltinum(II), CHEMBL2146205",32.2 µM
3,"[Bis(aminomethyl)dimethylsilane]tetrachloroplatinum(IV), CHEMBL2146190",9.48 µM
4,"[Bis(aminomethyl)diethylsilane]tetrachloroplatinum(IV), CHEMBL2146203",13.4 µM
5,"mu-(1,7-nanodiamine-N,N')bis-(cis-aminedichloroplatimum (II)), CHEMBL2146215",62.8 µM
6,"[Bis(aminomethyl)pentamethylenesilane]tetrachloropaltinum(IV), CHEMBL2146204",17.1 µM
7,"[Bis(aminomethyl)dimethylsilane]dichloroplatinum (II), CHEMBL2146201",24.6 µM
8,"cis-Bis[[(trimethylsilyl)methyl]amino]tetrachloroplatinum(IV), CHEMBL2146191",13.2 µM
9,"CISPLATIN, CHEMBL11359",6.64 µM
10,"[Bis(aminomethyl)tetramethylenesilane]tetrachloropaltinum(IV), CHEMBL2146189",9.91 µM
11,"[Bis(aminomethyl)pentamethylenesilane]dichloropaltinum(II), CHEMBL2146202",12.7 µM
